From PubChem BioAssay AID1159580 (chemical genetic matrix, 2015)
Out of some 5,500 compounds screened, about 2,000 (36%) were called active. Another 18% or so got no clear call; they are omitted. No stated cut-off is given here; in the data, active means normalized growth mostly below about 0.91 (no sharp cut-off); inconclusive means no clear call, values can overlap the other calls; inactive means mostly above about 0.92. The list shows a part of the results.

Assay: chemical genetic growth profiling, strain panel (AID 1159580);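 further: tested at 20 µM; growth read once vehicle control cultures reached saturation at 30 °C; 1 = growth at the plate median or of vehicle wells; lower values mean less growth of the strain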
Conditions: S. cerevisiae deletion strains, growth OD

Measured: normalized growth

CO[C@H]1[C@H](O)[C@H](O[C@H]2CC[C@]3(C)C4CC[C@]5(C)C(C6=CC(=O)OC6)CC[C@]5(O)C4CC[C@@H]3C2)O[C@@H](C)[C@@H]1O (some centres undefined)
inactive: locus YAL013W, strain DEP1, hits give low values 1.01 | locus YAL021C, strain ccr4, hits give low values 1 | locus YAL026C, strain drs2, hits give low values 1.01 | locus YAL030W, strain snc1, hits give low values 1 | locus YBL061C, strain skt5, hits give low values 0.993 | locus YBR009C, strain hhf1, hits give low values 1.01 | locus YBR021W, strain FUR4, hits give low values 1.02 | locus YBR023C, strain chs3, hits give low values 0.999 | locus YBR171W, strain sec66, hits give low values 0.984 | locus YBR229C, strain ROT2, hits give low values 1.01 | locus YBR231C, strain swc5, hits give low values 1.03 | locus YBR279W, strain paf1, hits give low values 1.01 | locus YCL011C, strain gbp2, hits give low values 0.992 | locus YCL016C, strain dcc1, hits give low values 1 | locus YCL029C, strain bik1, hits give low values 1.01 | locus YCL061C, strain MRC1, hits give low values 0.996 | locus YCL069W, strain vba3, hits give low values 1 | locus YCR088W, strain abp1, hits give low values 1 | locus YDL005C, strain med2, hits give low values 0.994 | locus YDL035C, strain GPR1, hits give low values 1.02 | locus YDL040C, strain nat1, hits give low values 1.02 | locus YDL074C, strain BRE1, hits give low values 1.02 | locus YDL101C, strain DUN1, hits give low values 1.02 | locus YDL134C, strain PPH21, hits give low values 1 | locus YDL185W, strain tfp1, hits give low values 1 | locus YDL192W, strain arf1, hits give low values 1.01 | locus YDR001C, strain nth1, hits give low values 0.994 | locus YDR069C, strain doa4, hits give low values 0.997 | locus YDR101C, strain arx1, hits give low values 0.993 | locus YDR137W, strain rgp1, hits give low values 1 | locus YDR150W, strain NUM1, hits give low values 1.01 | locus YDR159W, strain sac3, hits give low values 0.997 | locus YDR162C, strain NBP2, hits give low values 1.02 | locus YDR195W, strain ref2 0.989 | locus YDR297W, strain sur2, hits give low values 1.01 | locus YDR318W, strain mcm21, hits give low values 1.01 | locus YDR334W, strain swr1, hits give low values 1.03 | locus YDR335W, strain msn5, hits give low values 1.01 | locus YDR388W, hits give low values 1.01 | locus YDR392W, strain spt3, hits give low values 0.991 | locus YDR502C, strain sam2, hits give low values 1 | locus YEL003W, strain gim4, hits give low values 1.02 | locus YEL037C, strain rad23, hits give low values 1.01 | locus YEL061C, strain CIN8 (second series), hits give low values 0.987 | locus YEL061C, strain CIN8, hits give low values 1.01 | locus YER015W, strain faa2, hits give low values 1 | locus YER016W, strain bim1, hits give low values 1 | locus YER110C, hits give low values 1.02 | locus YER111C, strain swi4, hits give low values 1.01 | locus YER155C, strain BEM2 (second series), hits give low values 1.03 | locus YER155C, strain BEM2, hits give low values 1.02 | locus YER167W, strain BCK2, hits give low values 1.02 | locus YFR010W, strain ubp6, hits give low values 1.01 | locus YGL078C, strain dbp3, hits give low values 1 | locus YGL086W, strain mad1, hits give low values 1.01 | locus YGL167C, strain pmr1, hits give low values 1 | locus YGL173C, strain kem1, hits give low values 0.996 | locus YGL227W, strain vid30, hits give low values 0.997 | locus YGL240W, strain doc1, hits give low values 1.02 | locus YGL248W, strain PDE1, hits give low values 1.01 | locus YGL253W, strain hxk2, hits give low values 0.996 | locus YGR078C, strain PAC10, hits give low values 1.01 | locus YGR135W, strain pre9, hits give low values 1.02 | locus YGR229C, strain SMI1, hits give low values 1.03 | locus YGR252W, strain gcn5, hits give low values 0.964 | locus YHR013C, strain ard1, hits give low values 0.98 | locus YHR027C, strain rpn1, hits give low values 0.979 | locus YHR030C, strain SLT2, hits give low values 1.01 | locus YHR079C, strain IRE1 (second series), hits give low values 1.01 | locus YHR094C, strain hxt1, hits give low values 1.01 | locus YHR129C, strain ARP1, hits give low values 1.01 | locus YHR142W, strain chs7, hits give low values 1.02 | locus YHR200W, strain rpn10, hits give low values 1.01 | locus YIL066C, strain RNR3, hits give low values 1.01 | locus YIL073C, strain SPO22, hits give low values 1.02 | locus YIL125W, strain kgd1, hits give low values 0.997 | locus YIR030C, strain dcg1, hits give low values 0.998 | locus YJL092W, strain hpr5, hits give low values 1 | locus YJL095W, strain BCK1 (second series), hits give low values 0.981 | locus YJL095W, strain BCK1, hits give low values 1.04 | locus YJL115W, strain asf1, hits give low values 0.999 | locus YJL129C, strain trk1, hits give low values 0.974 | locus YJL134W, strain LCB3, hits give low values 1.01 | locus YJL154C, strain vps35, hits give low values 1.01 | locus YJL164C, strain tpk1, hits give low values 0.998 | locus YJL166W, strain qcr8, hits give low values 1 | locus YJL168C, strain set2, hits give low values 1.01 | locus YJL187C, strain SWE1 (second series), hits give low values 1.02 | locus YJL187C, strain SWE1, hits give low values 0.998
